# Compound activity (PubChem)
# HP1b chromo inh = HP1-beta chromodomain-methylated histone interaction inhibition. AlphaScreen HP1-beta / biotin-H3K9me3 peptide binding. Potency, µM (highest dose often 114 µM), without a hit: top-dose activity change, negative = inhibition, usual class: inhibitors. actives 0.56% (n = 390,000); also: nearly all actives have a fitted effect of over 70% in size
#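 AlphaScreen: HP1-beta (50 nM) preformed 30 min with biotin-H3(1-18)K9me3 peptide (50 nM) in PBS pH 7.4, 0.01% Tween-20. Compound added for 30 min at RT, then streptavidin donor/nickel chelate acceptor beads (10 ug/mL) for 30 min.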
# JMJD2A Tudor inh = inhibitors of human JMJD2A Tudor domain | AID 504339 | AlphaScreen JMJD2A-Tudor / H3K4me3 peptide binding | actives 4.4% (n = 390,000) | Potency, µM (top dose mostly 114 µM), without a hit: at the top dose activity change, negative = inhibition, usual class: inhibitors; also: % is scaled to controls: 0 for no effect and ±100 for the full control effect; nearly all actives have a fitted effect of over 50% in size
# PLK1 PBD block = PLK1 (human) polo-box domain binding inhibition | P53350 | Plk1 PBD binding of FITC phosphopeptide, fluorescence polarization | Potency, µM, without a hit: max response, negative = inhibition, usual class: inhibitors | actives 2.8% (n = 360,000) | AID 720504; also: series mostly up to about 57 µM; % is scaled to controls: 0 for no effect and ±100 for the full control effect; nearly all actives have a fitted effect of over 65% in size
# BAZ2B block = inhibitors of human BAZ2B bromodomain; Q9UIF8; AID 504333; actives 4.4% (n = 360,000); Potency, µM (doses to about 114 µM), inactives show at the top dose activity change, negative = inhibition, hits mostly inhibitors; AlphaScreen BAZ2B-H3K14Ac peptide displacement; also: % is scaled to controls: 0 for no effect and ±100 for the full control effect; nearly all actives have a fitted effect of over 60% in size
# Target sequence (Q9UIF8 whole entry, looked up): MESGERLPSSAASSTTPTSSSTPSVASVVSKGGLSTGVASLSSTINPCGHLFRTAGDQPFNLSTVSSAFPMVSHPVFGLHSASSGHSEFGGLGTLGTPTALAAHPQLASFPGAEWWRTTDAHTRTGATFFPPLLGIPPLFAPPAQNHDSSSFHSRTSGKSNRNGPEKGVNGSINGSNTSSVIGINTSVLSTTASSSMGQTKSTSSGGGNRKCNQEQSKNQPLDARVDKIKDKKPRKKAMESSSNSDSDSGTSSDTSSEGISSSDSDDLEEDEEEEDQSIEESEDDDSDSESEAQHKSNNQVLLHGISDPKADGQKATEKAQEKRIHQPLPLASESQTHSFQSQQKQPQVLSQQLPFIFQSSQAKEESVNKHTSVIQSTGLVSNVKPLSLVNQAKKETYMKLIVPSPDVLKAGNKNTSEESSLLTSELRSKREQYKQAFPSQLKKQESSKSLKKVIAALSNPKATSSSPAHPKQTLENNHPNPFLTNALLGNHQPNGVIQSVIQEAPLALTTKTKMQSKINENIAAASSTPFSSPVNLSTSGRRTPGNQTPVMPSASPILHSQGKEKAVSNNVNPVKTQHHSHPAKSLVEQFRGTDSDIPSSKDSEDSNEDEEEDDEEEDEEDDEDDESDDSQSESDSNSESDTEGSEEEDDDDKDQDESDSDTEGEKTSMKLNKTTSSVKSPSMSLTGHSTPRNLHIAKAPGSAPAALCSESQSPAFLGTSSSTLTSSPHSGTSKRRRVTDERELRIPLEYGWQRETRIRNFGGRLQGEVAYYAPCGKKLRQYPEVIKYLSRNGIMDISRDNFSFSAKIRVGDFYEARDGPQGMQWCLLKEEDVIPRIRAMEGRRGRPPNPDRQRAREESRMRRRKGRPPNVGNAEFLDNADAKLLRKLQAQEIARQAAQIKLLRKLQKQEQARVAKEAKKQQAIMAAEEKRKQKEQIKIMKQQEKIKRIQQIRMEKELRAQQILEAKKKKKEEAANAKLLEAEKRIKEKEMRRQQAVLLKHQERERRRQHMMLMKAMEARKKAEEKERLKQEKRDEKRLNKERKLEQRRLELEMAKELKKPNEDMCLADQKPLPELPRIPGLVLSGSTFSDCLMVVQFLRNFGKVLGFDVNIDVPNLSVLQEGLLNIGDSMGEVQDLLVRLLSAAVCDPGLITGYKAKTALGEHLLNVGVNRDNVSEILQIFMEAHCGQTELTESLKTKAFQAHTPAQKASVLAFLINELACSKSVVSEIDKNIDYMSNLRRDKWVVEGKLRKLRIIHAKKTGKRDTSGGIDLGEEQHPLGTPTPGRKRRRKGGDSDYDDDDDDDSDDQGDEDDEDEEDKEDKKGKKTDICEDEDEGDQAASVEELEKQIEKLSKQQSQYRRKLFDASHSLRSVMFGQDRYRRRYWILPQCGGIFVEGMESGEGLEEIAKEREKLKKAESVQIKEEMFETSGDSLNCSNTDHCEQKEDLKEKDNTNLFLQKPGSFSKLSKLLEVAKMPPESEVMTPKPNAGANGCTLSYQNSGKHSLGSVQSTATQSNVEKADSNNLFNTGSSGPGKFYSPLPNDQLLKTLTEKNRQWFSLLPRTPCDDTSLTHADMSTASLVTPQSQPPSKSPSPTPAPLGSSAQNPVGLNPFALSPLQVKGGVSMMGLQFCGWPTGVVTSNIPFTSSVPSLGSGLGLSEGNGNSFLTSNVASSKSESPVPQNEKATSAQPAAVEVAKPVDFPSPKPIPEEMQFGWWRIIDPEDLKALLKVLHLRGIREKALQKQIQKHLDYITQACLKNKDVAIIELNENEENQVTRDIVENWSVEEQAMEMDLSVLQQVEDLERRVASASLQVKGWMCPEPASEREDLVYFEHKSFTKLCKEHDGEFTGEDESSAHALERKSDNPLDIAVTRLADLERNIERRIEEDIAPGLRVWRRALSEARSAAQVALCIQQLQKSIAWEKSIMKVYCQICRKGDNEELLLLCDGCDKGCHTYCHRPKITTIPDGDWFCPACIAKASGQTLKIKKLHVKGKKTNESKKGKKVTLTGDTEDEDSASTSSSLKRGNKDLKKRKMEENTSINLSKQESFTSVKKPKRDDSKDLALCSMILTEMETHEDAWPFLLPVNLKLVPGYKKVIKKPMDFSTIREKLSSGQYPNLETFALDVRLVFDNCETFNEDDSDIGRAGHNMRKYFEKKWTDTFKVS
#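 AlphaScreen displacement of biotin-H3(5-23)K14Ac peptide (50 nM final) from BAZ2B (50 nM final) in PBS pH 7.4, 0.01% Tween-20; complex preformed 30 min RT, then compounds (top 110 uM) 30 min RT, beads 20 min dark.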
# G9a block = inhibitors of human histone lysine methyltransferase G9a; Potency, µM (highest dose often 102 µM), without a hit: at the highest dose activity, negative = inhibition, hits mostly inhibitors; G9a H3K9 monomethylation, AlphaScreen, 2 h; actives 8.8% (n = 350,000); also: % is scaled to controls: 0 for no effect and ±100 for the full control effect; nearly all actives have a fitted effect of over 75% in size
#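 AlphaScreen detection with an anti-monomethyl H3K9 antibody quantified product after a 2 h room-temperature reaction containing 500 nM biotinylated H3K9 peptide, 20 µM SAM and 20 nM enzyme, which had been preincubated 15 min with compound.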
# Sfp inh = Sfp phosphopantetheinyl transferase inhibition; Biochemical Sfp PPTase activity, qHTS; Potency, µM, for inactives: largest response in the series, negative = inhibition, usual class: inhibitors; AID 1490; Q9F4F7; actives 3.5% (n = 310,000);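 also: the enzyme is Sfp with the accession as filed and its product quenches rhodamine fluorescence; 0% = enzyme reaction without inhibitor and -100% = no enzyme wells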
#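 Sfp 15 nM + cpd, 15 min RT; start w/ rhodamine-CoA 5 uM, BHQ-2-YbbR 12.5 uM (final); 50 mM Hepes pH 7.6, 10 mM MgCl2, 0.01% NP-40, 0.01% BSA; read 525/598 nm at 0 and 30 min.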
# An asterisk follows results filed as active; ? = inconclusive; . = no result shown; [ ] = remark or other dose. Sampled rows, rich in hits. Any-hit rate of the full collection: about 12%. Calls follow the shape of the dose curve; as a rule, active = well fitted curve in the direction sought with a large enough effect; inconclusive = small, poorly fitted or top-dose-only effect, or another doubt; inactive = no such curve, though single readings can be large; an effect the other way counts as inactive or inconclusive. Potency is read from the fitted curve at half-maximal effect.
SMILES,HP1b chromo inh,JMJD2A Tudor inh,PLK1 PBD block,BAZ2B block,G9a block,Sfp inh
Fc1ccccc1-c1cc2ncccc2cn1,45.8%,?,-2.0%,56.2µM*,-3.6%[0.501 µM],.
Cc1nn(-c2nnc(C)c(=O)[nH]2)c(C)c1SCC(=O)Nc1ccc(F)cc1,17.2%,31.6µM*,?,50.1µM*,?,31.6µM*
C=CCOc1ccc(C2NC(=S)NC3=C2CCc2ccccc23)cc1 (stereo not given),-0.3%,?,?,?,22.4µM*,-1.6%
O=C(c1cc2ccccc2oc1=O)N1CCN(c2ccc(F)cc2)CC1,34.2%,-9.3%,.,-1.1%[57.1 µM],-1.9%[59 µM],.
O=C(O)COc1ccccc1-c1nc(-c2ccccc2)c(-c2ccccc2)[nH]1,-5.0%,-32.8%,33.6µM*,?,79.4µM*,-29.2%
CCn1c(Cc2ccccc2)nnc1SCC(=O)Nc1ccc(N)cc1,23.7%,-24.1%,-6.3%,-25.3%,50.1µM*,17.3%
Cc1ccc2c(c1)c1c(n2CC(O)Cn2c(C)nc3ccccc32)CCCC1 (stereo not given),7.5%,?,-17.7%,8.7%,-24.3%,9.6%
Cc1cc(NC(=O)CSc2nnc3c(C)cc4cc(C)c(C)cc4n23)no1,33.0%,-13.5%,-0.8%,2.3%,14.1%,4.0%
c1ccc(C(c2ccccc2)c2noc(CN3CCC(c4ccncc4)CC3)n2)cc1,-0.6%,-32.4%,-3.9%,-25.7%,-32.5%,8.5%
Cn1c(/C=N/n2cnnc2)nc2ccccc21,24.4%,-9.9%,-4.7%,-0.8%,0.9%[59 µM],1.9%
CCOC(=O)COc1c(Cl)cc(/C=C2\N=C(C)OC2=O)cc1OC,-18.0%,-25.3%,-25.3%,.,.,.
Cc1cccc(NC(=O)/C(C#N)=C\c2ccc(C(=O)O)cc2)c1,32.5%,5.4%,-27.7%,-18.3%,-46.0%,35.5µM*
Cc1cccc(-c2cccc(NC(=O)C3CCCN(Cc4cccnc4)C3)c2)c1 (stereo not given),5.1%,-28.5%,-6.7%,?,.,-12.8%
CCOc1ccc(NC(=O)CN(C)C(=O)Cc2ccc3c(c2)OCCO3)cc1OCC,.,.,-13.3%,.,.,.
CCOc1ccc(NS(=O)(=O)c2ccc3[nH]cc(C(=O)N(C)C4CCCCC4)c(=O)c3c2)cc1,14.2%,-11.2%,.,-16.1%,?,.
CN1CCN(/N=C/c2nc(-c3ccc(Cl)cc3)n3ccccc23)CC1,-18.6%,?,-21.7%,50.1µM*,15.8µM*,12.8%
S=C1NC(c2ccccc2)N2C(=S)NC(c3ccccc3)N12 (stereo not given),31.6µM*,12.6µM*,?,79.4µM*,?,56.2µM*
CCOc1ccc(-n2c(SCc3nc(-c4ccc(C)cc4)no3)nnc2-c2ccncc2)cc1,13.5%,-35.8%,-0.8%,-5.5%,79.4µM*,-14.2%
Cc1cc2ccccn2c1C(=O)c1ccc(NN)c([N+](=O)[O-])c1,31.6µM*,39.8µM*,5.6%,17.8µM*,10µM*,-27.6%
O=C(CSc1nc2ccccc2c(=O)n1Cc1ccccc1)Nc1ccc(Br)cc1C(=O)O,10.6%,-27.9%,10.6µM*,50.1µM*,?,16.0%
O=C(C1=C(O)C(=O)N(c2ncccn2)C1c1ccc(Cl)cc1)c1ccco1 (stereo not given),18.5%,-21.9%,-7.8%,70.8µM*,.,-5.2%
Oc1ccccc1C(=S)N1CCCC1,-16.4%,-2.0%,?,5.3%,14.3%[0.501 µM],50.1µM*
Cc1cccn2cc(-c3cccc(NC(=O)C(C)C)c3)nc12,-3.6%,-20.1%,.,-11.9%,1.3%[59 µM],.
COc1ccc(NC(=O)CSc2nc3ccccc3c(=O)n2CCCN2CCCCC2)c(OC)c1,0.0%,-12.2%[11.4 µM],23.8µM*,-30.1%,-44.1%,-21.6%
CN(C)S(=O)(=O)c1cc(NC(=O)CN2CCc3ccccc32)ccc1Cl,0.8%,-17.4%,-10.4%,-14.7%,15.8µM*,-26.8%
SMILES,HP1b chromo inh,JMJD2A Tudor inh,PLK1 PBD block,BAZ2B block,G9a block,Sfp inh
COc1ccc(-c2cc(C(=O)Nc3sc4c(c3C#N)CCCC4)c3ccccc3n2)cc1,-10.3%,-29.5%,-11.2%,-10.7%,15.4%[59 µM],8.7%
O=C(Cc1cccc2ccccc12)Nc1ccc(N2CCOCC2)cc1,21.2%,-8.9%,-1.1%,50.1µM*,.,-2.4%
CCc1ccccc1N1C(=O)C(Cl)=C(N2CCOCC2)C1=O,82.9%,7.1%,-11.5%,-4.1%,7.6%[0.501 µM],-3.8%
Cc1ccc(NC(=O)C(Cc2c[nH]c3ccccc23)NC(=O)OCC(C)C)cc1 (stereo not given),-0.3%,-35.4%,.,-36.1%,-25.5%[59 µM],.
CSc1ccccc1OCc1cc(C(=O)N2CCSCC2)no1,12.2%,-18.4%,-8.3%,5.0%,?,-1.2%
COCCN(C(=O)COC(=O)c1nc(Cl)ccc1Cl)c1c(N)n(Cc2ccccc2)c(=O)[nH]c1=O,43.8%,-8.2%,-4.7%,8.0%,-4.5%,.
CCCc1cc(N2CCN(C(=O)c3ccco3)CC2)n2c(nc3ccccc32)c1C#N,55.0%,-6.4%,-12.1%,16.6%,15.8µM*,56.2µM*
Cc1cccc2sc(NNC(=O)c3ccc(S(=O)(=O)N4CCc5ccccc5C4)cc3)nc12,-14.8%,8.91µM*,-12.5%,3.98µM*,39.8µM*,?
CCOc1ncccc1C(=O)OCC(=O)NC1CCCCC1,21.9%,7.1%,2.2%,.,.,.
Cc1ccc(CN2CCN(/N=C/c3ccc(C(F)(F)F)cc3)CC2)cc1,?,?,-2.3%,-34.2%,5.9%[59 µM],-0.1%
Cc1ccc(NC(=O)CN2CCN(C(=O)c3ccco3)CC2)cc1,39.6%,-6.1%,-5.0%,2.5%,1.3%,23.7%
CCn1cc(C(=O)NCc2ccc3c(c2)OCO3)c(=O)c2cc(F)c(N3CCN(C(=O)c4ccco4)CC3)cc21,22.3%,-14.4%[11.4 µM],-27.0%,?,?,-6.7%
C1=C(CCNc2ncnc3c2[nH]c2ccccc23)CCCC1,-17.0%,-34.2%,-6.4%,?,56.2µM*,56.2µM*
Cc1ccc(/C=N/N2CCN(Cc3ccccc3)CC2)o1,-2.5%,-33.1%,-7.5%,?,20µM*,-25.3%
CC1(C)C2CCC1(C)C(OC(=O)C[n+]1ccccc1N)C2 (stereo not given),40.3%,-0.7%[11.4 µM],0.2%,2.9%,-44.0%,4.5%
Cc1nnc(SCC(=O)N(C2CCCCC2)C2CCS(=O)(=O)C2)n1N (stereo not given),5.8%,-3.8%,-9.1%,-2.2%,-45.5%,.
COc1cccc(Nc2ncc3nc(C)c(=O)n(CCC#N)c3n2)c1,.,.,.,.,-4.5%[12.7 µM],21.4%
Cc1ccc(C)c(C(=O)CN2C(=O)NC3(CCCCCC3)C2=O)c1,35.1%,0.7%,-5.6%,8.0%,-4.3%,.
CC1CCN(C(=O)C2c3ccccc3C(=O)N3CCc4ccccc4C23)CC1 (stereo not given),21.1%,?,-8.3%,-0.1%,-33.0%,-2.4%
COc1ccc(OC)c(NC(=O)Cn2ccc3ccccc3c2=O)c1,26.3%,-13.1%,.,-20.6%,-15.3%[59 µM],.
C[C@@H]1c2ccccc2N2C[C@H](Cc3ccc(C(=O)c4ccccc4)cc3)C[C@@H]12,.,.,-1.4%,.,.,.
Nc1c(C(=O)NCC2CCCO2)sc(=S)n1-c1ccccc1 (stereo not given),-38.4%,-16.1%,18.9µM*,0.1%,?,?
